HIF-2a block: HIF-2a reporter inhibitors, primary screen, luminescence, 786-0 RCC cells. 786-0 RCC cells HIF-2a reporter, luciferase luminescence, overnight. inhibition, % at 18.8 µM. 0.72% of 360,000 active. AID 624352, 2012;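 active = inhibition of the luminescence signal of 40% or more relative to plate controls, in a single-dose primary screen at 18.75 µM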
TRPM1 prom inh: inhibitors of MITF-dependent TRPM1 promoter reporter, primary screen, cell-based, SK-MEL-5, single point, luciferase. SK-MEL-5 TRPM1 promoter luciferase, 24 h. 0.83% of 330,000 active. inhibition, % at 12.5 µM. AID 488899, 2010;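 active = mean inhibition across replicates of 60% or more, whatever share of single replicates reaches that level; inconclusive = some that reach 60%, reason not given; inactive = mean inhibition across replicates below 60%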
KKLEB cytotox: cytotoxicity in KKLEB CF airway cells, primary screen, cytotoxicity control for CF NF-kB inhibitor project, cell-based, uHTS, fluorescence assay plates. KKLEB CF airway cells viability, ATPlite luminescence, overnight; active compounds read low; cells stimulated with P. aeruginosa culture filtrate. activity change (cytotoxicity), % at 5 µM. 0.36% of 360,000 active. AID 602141, 2011;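 active = corrected activity change at or below -50% at 5 µM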
CF NFkB block: inhibitors of PAF-induced NF-kB signaling, primary screen, cell-based, GFP fluorescence, uHTS; KKLEB NF-kB-GFP reporter, GFP fluorescence overnight; inhibition, % at 5 µM; 0.86% of 360,000 active; AID 588850, 2011;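 active = at least 50% inhibition at 5 µM, scaled per plate between neutral and stimulator controls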;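 note: PAF is a Pseudomonas aeruginosa culture filtrate used as stimulus; plate controls were PAF-stimulated DMSO wells for no effect and unstimulated DMSO wells for full effect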
ABHD5-PLIN5 inh: ABHD5-PLIN5 interaction inhibitors, primary screen, cell lysate, split luciferase complementation, luminescence; Split G. princeps luciferase complementation, 4 h; inhibition, % at 4 µM; 0.78% of 360,000 active; AID 602281, 2012;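 active = inhibition above the mean inhibition across every tested compound plus 3 SD, cut at about 22% in these data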;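 note: 0% = DMSO only wells and the 100% control is not disclosed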
Peg3 promoter: Peg3 promoter-driven luciferase inhibitors, primary screen, cell-based, HeLa, luciferase luminescence; HeLa PEG-Prom luciferase reporter, overnight; inhibition, % at 20 µM; 1.7% of 360,000 active;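 active = inhibition of at least 50% at 20 µM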
Mdm2-MdmX confirm: retested Mdm2-MdmX interaction blockers, confirmation, cell-based, luminescence, single concentration, set 2; AID 504601, 2011; inhibition, % at 8 µM; 99% of 740 active; shares compounds with HIF-2a block; SaOS-2 split-luciferase Mdm2/MdmX complementation;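 active = mean inhibition of the luminescence signal across two replicates at or above 26 percent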
HIF-2a conf: HIF-2a reporter inhibitor retest, confirmation, luminescence, 786-0 RCC cells | shares compounds with HIF-2a block | HIF-2a luciferase reporter luminescence, overnight | inhibition, % at 18.8 µM | 56% of 1,800 active | AID 651580, 2012;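 active = mean inhibition across four replicates of at least 40 percent at the single tested concentration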
HIF-1a counter: HIF-1a luciferase reporter signal reduction – MiaPaCa-2 cells, single concentration, counter-screen for HIF-2a inhibitor project, confirmation. MiaPaCa-2 HIF-1a luciferase reporter, desferoxamine, overnight. shares compounds with HIF-2a block. AID 651589, 2012. inhibition, % at 18.8 µM. 72% of 1,800 active;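 active = mean inhibition of the reporter signal across four replicates at the single tested dose of 50% or more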
An asterisk follows results filed as active; u = inconclusive; x = not tested or not shown. Most compounds without a hit are left out; they make up all but 3.1% or so of the library.

SMILES	HIF-2a block	TRPM1 prom inh	KKLEB cytotox	CF NFkB block	ABHD5-PLIN5 inh	Peg3 promoter	Mdm2-MdmX confirm	HIF-2a conf	HIF-1a counter
Cc1cccc(C2(c3cccc(C)c3)CC2C(=O)Nc2ccc([N+](=O)[O-])cc2O)c1 (stereo not given)	21.9	66.3*	-61.6*	58.4*	-32.4	53.7*	100.2*	x	x
COc1ccc2nc(C)cc(N/N=C/c3ccc(F)cc3)c2c1	86.6*	85.5*	-77.3*	28.4	8.9	102.5*	103.0*	x	x
O=C1c2cccnc2-c2ncccc21	8.3	-5.9	-11.8	-5.3	-1.4	-1.4	x	x	x
COC(=O)[C@H]1C[C@H](OC(=O)NC2CCCC2)[C@@]2(O)CN(S(=O)(=O)c3ccc(C)cc3)CC2[C@H]1C(=O)OC (stereo not given in full)	-6.0	x	6.0	15.4	-1.3	4.2	x	x	x
COc1ccc(-c2oc3ncnc(NCCN4CCOCC4)c3c2-c2ccc(OC)cc2)cc1	46.6*	1.0	-31.4	35.7	6.0	51.0*	x	30.2	89.8*
O=C(Nc1cc(S(=O)(=O)N2CCOCC2)ccc1N1CCCCC1)c1cc(-c2ccccn2)nc2ccccc12	11.5	-1.8	-12.4	4.0	-7.8	13.5	x	x	x
O=C(CCCC(=O)c1ccc(O)cc1)c1ccc(O)cc1	-265.4	-95.4	2.5	21.5	0.6	-282.2	x	x	x
CCCCn1c(NC(=S)Nc2ccccc2)nc2ccccc21	42.0*	5.2	4.9	-1.3	6.3	33.3	x	-10.1	50.3*
O=C1c2ccccc2C(=O)c2c1oc(C(F)(F)F)c2C(=O)c1ccccc1	22.8	102.7*	-81.8*	89.9*	-21.6	93.8*	94.5*	x	x
CCOc1ccccc1NC(=O)c1nc(S(=O)(=O)Cc2cccc(C)c2)ncc1Cl	90.2*	93.4*	-102.2*	87.0*	7.7	106.2*	102.5*	85.9*	103.2*
CCN(CC(=O)NCc1cccs1)C(=O)Cc1ccc(Cl)c(Cl)c1	26.1	6.6	9.3	-14.1	-6.1	14.0	x	x	x
C=C1[C@@H](O)[C@H](Cc2ccccc2)N(Cc2ccccc2Br)S1(=O)=O	70.7*	4.8	-93.4*	84.8*	12.8	96.8*	x	54.9*	106.1*
O=C(NC1c2ccccc2Oc2ccccc21)c1ccc([N+](=O)[O-])cc1	8.6	-3.7	6.3	-1.9	15.5	9.6	x	x	x
Cc1ccc(NC(=O)Nn2cnnc2)cc1Cl	-1.6	-5.3	-1.3	-4.1	-3.0	1.1	x	x	x
CCSc1ncc(Cl)c(C(=O)Nc2ccccc2OC)n1	15.8	11.9	-3.2	-13.9	-4.9	14.9	x	x	x
COc1ccc(Nc2oc(COc3ccc(Cl)cc3)nc2C#N)cc1	49.5*	27.1	-9.3	-2.9	-8.6	47.0	x	34.2	51.3*
Cc1ccccc1-n1nnnc1Sc1nnnn1-c1ccccc1	49.0*	78.4*	-69.4*	77.6*	9.4	108.8*	103.7*	-14.6	100.3*
Cc1ccc2[nH]c(=O)c(CN(CCCN3CCOCC3)C(=O)Nc3ccc(Cl)cc3)cc2c1	-36.6	-3.9	3.0	9.4	11.3	21.9	x	x	x
CCCCCC(O)(c1ccc(OC)cc1)C(CN1CCOCC1)c1ccccc1 (stereo not given)	16.8	-1.0	4.0	4.8	-5.2	32.8	x	x	x
O=C(Nc1ccc(C(F)(F)F)cc1)N1CCN(c2ccnc3cc(Cl)ccc23)CC1	44.6*	-1.8	-9.7	-10.5	-2.4	37.6	x	16.3	76.3*
Cn1nnnc1Sc1ncnc2scc(-c3ccccc3C(F)(F)F)c12	51.0*	42.6	-18.3	22.3	8.7	18.4	x	46.3*	59.0*
O=C(N/N=C/c1cccc(O)c1)c1ccc(NC(=O)C2CCCCC2)cc1	1.4	17.0	6.0	-20.0	8.1	-16.3	x	x	x
O=C(Nc1cccc(Cl)c1)c1csc(COCCO)n1	-232.2	x	-8.0	0.8	-3.4	-195.6	x	x	x
O=C(CCCc1ccccc1)Nc1cccc(C(=O)O)c1	54.5*	69.7*	2.2	2.0	-0.8	39.8	x	58.9*	-44.7
N#CC(=C1C=C(Br)C(=NO)C=C1Cl)c1ccc(Cl)cc1	14.1	x	3.2	19.6	-13.2	40.0	x	x	x
SMILES	HIF-2a block	TRPM1 prom inh	KKLEB cytotox	CF NFkB block	ABHD5-PLIN5 inh	Peg3 promoter	Mdm2-MdmX confirm	HIF-2a conf	HIF-1a counter
OC(c1cc(-c2ccc(C(F)(F)F)cc2)nc(C(F)(F)F)c1)C1CCCCN1 (stereo not given)	75.3*	100.0*	-70.5*	68.0*	-13.9	109.2*	103.2*	5.4	106.5*
CCOC(=O)c1ccc(NC(=O)COc2ccc(CNCCO)cc2OCC)cc1	-2.5	-4.8	-10.9	11.0	-7.9	-6.8	x	x	x
COc1cc2c(OC(C)=O)c3c(c(-c4ccc5c(c4)OCO5)c2cc1OC)C(=O)OC3	-46.4	x	-34.7	16.6	-4.2	78.4*	88.2*	x	x
Cc1ccc(NC(=O)c2ccc(N3CCOCC3)c([N+](=O)[O-])c2)cc1S(=O)(=O)N1CCOCC1	50.6*	29.1	-5.4	0.7	4.0	64.8*	x	3.3	58.8*
COc1ccc(-c2oc3c(OC)c(OC)c(OC)c(O)c3c(=O)c2OC)cc1OC	-4.9	x	-4.8	-9.1	6.9	42.0	74.0*	x	x
CCOC(=O)c1nnc(-c2ccccc2)nc1Sc1ccccc1Cl	62.9*	14.8	-6.2	31.4	1.4	50.6*	x	10.7	91.5*
CCCCNC(=O)c1cc(-c2ccccc2)sc1N	-54.3	x	x	x	0.7	x	x	x	x
COc1ccc(CNC(=O)CCc2c(C)nc3cc(-c4ccccc4OC)nn3c2C)cc1	49.4*	8.0	0.0	17.4	8.0	-1.0	x	58.4*	30.7
Cc1ccc(NC(=O)CCN2CCCCC2)cc1	61.2*	4.7	-2.6	-6.2	7.4	34.0	x	55.1*	73.2*
CC(=O)N(C(C)=O)c1ccc(Oc2ccc(Oc3ccc(N(C(C)=O)C(C)=O)cc3)cc2)cc1	68.3*	x	18.2	40.5	9.4	-84.3	x	87.2*	49.7
CN1OC[C@@H]2CN(Cc3cc(Cl)cc(Cl)c3)[C@H](c3cccc(Br)c3)C[C@@H]21	16.9	0.8	5.0	6.3	4.4	24.4	x	x	x

Source: PubChem BioAssay
